{"source": "PubChem BioAssay (NCI)", "note": "Values joined by “and” are separate entries in the source; they are usually repeats but may differ in a detail not shown here. Equal entries are not always repeated. Compounds without any hit were thinned out: in the full panel of roughly 83,000, 20% have a hit.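 Values shown are percent growth following 48 h exposure of cells in 96-well plates to a single concentration of compound; below 10 was considered active.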 Active and inactive are the calls of the source.", "data": [{"test_system": "MDA-MB-468 breast", "assay": "NCI-60 one-dose screen, 48 h (100 = growth as untreated, 0 = no growth, -100 = all killed)", "settings": "10 µM unless noted", "values": [{"smiles": "CC1=C(CCCOC(=O)[C@H](N)CC(C)C)C2=C(C)C3(CC3)[C@@](C)(O)C(=O)C2=C1", "growth": "-61.5% (active)"}, {"smiles": "CC(C)(NC(=O)O[C@@H]1CN2CCC1CC2)c1csc(-c2ccc(F)cc2)n1", "growth": "85.2% (inactive)"}, {"smiles": "O=C(CCl)Nc1ccc(Cl)cc1", "growth": "18.6% (inactive)"}, {"smiles": "C=C1[C@@H](C)[C@H]2[C@H](Cc3ccccc3)NC(=O)[C@]23[C@@H](O)/C=C/[C@@](C)(O)C(=O)[C@@H](C)C/C=C/[C@H]3[C@@H]1O", "growth": "-39% (active)"}, {"smiles": "O=C(O)c1cc(Cc2ccc(O)c(C(=O)O)c2)ccc1O", "note": "(tested in a mixture with another compound)", "growth": "-46.8% (active)"}, {"smiles": "COc1ccc(/C=C\\c2cc(OC)c(OC)c(OC)c2)c(NS(=O)(=O)c2ccc(F)cc2)c1O", "growth": "15.9% (inactive)"}, {"smiles": "C[C@@]12CC=C3c4nc(Nc5cccc(O)c5)sc4CC[C@]3(C)[C@H]1CC[C@]1(C)C(=O)CC[C@@H]21", "growth": "32.2% (inactive)"}, {"smiles": "C(=NC1CCCCC1)=NC1CCCCC1", "growth": "103% (inactive) and -21.2% (active)"}, {"smiles": "COP(=S)(OC)Oc1ccc(SC)c(C)c1", "growth": "108% (inactive)"}, {"smiles": "Clc1ccc2nnnn2n1", "growth": "35.6% (inactive)"}, {"smiles": "CCOC(=S)S[C@H]1C[C@@H]2[C@H](CC[C@]3(C)C(=O)CC[C@@H]23)[C@@]2(C)CCC(=O)C=C12", "growth": "101% (inactive)"}, {"smiles": "CCN(CC)CCn1c(=O)n(C)c2ccccc21", "growth": "100% (inactive)"}, {"smiles": "c1cnc2[nH]cc(-c3csc(-c4cn(CCCCN5CCOCC5)c5ccccc45)n3)c2c1", "growth": "35.1% (inactive)"}, {"smiles": "Cc1ccccc1O", "growth": "103% (inactive)"}, {"smiles": "O=C1C2C(C(=O)[N]1[Hg][c]1cccs1)C1(Cl)C(Cl)=C(Cl)C2(Cl)C1(Cl)Cl", "note": "(stereo not given)", "growth": "-83.7% (active)"}, {"smiles": "O=[N+]([O-])c1ccc2scc3c4ccccc4nc-3c2c1", "growth": "-84.5% (active)"}, {"smiles": "Nc1cccnc1", "growth": "130% (inactive)"}, {"smiles": "COc1ccc(/C=C\\c2cc(OC)c(OC)c(OC)c2)cc1OCC(=O)Nc1nc2ccc(C(F)(F)F)cc2s1", "growth": "1.38% (active)"}, {"smiles": "O=S(=O)(c1ccc(O)cc1)c1ccccc1O", "growth": "108% (inactive)"}, {"smiles": "CCOC(=O)c1ccccc1C(=O)OCC", "growth": "81% (inactive)"}, {"smiles": "COC(=O)C1CC2c3ccccc3C1c1ccccc12", "note": "(stereo not given)", "growth": "93.1% (inactive)"}, {"smiles": "COc1ccc2c(c1)c(-c1nc(-c3c[nH]c4ncccc34)cs1)cn2CCN1CCOCC1", "growth": "0.314% (active)"}, {"smiles": "COP(=O)(OC)C(O)c1ccc(Cl)cc1", "note": "(stereo not given)", "growth": "108% (inactive)"}, {"smiles": "C#CC1(O)CCC(C(C)(C)C)CC1", "note": "(stereo not given)", "growth": "122% (inactive)"}, {"smiles": "O=C(NC1=NCC[Se]1)c1ccccc1O", "growth": "93.1% (inactive)"}, {"smiles": "O=C(O)c1ccccc1N(CCO)CCCl", "growth": "95.1% (inactive)"}, {"smiles": "c1ccc(-c2ccc3ccccc3[o+]2)cc1", "growth": "94% (inactive)"}, {"smiles": "NC(=O)OCC(CO)(c1ccccc1)c1ccccc1", "growth": "93.8% (inactive)"}, {"smiles": "CC(=O)OCC1O[C@@H]([S-])C(OC(C)=O)[C@H](OC(C)=O)[C@@H]1OC(C)=O.[Au+].c1ccc(CN2[CH-]N(Cc3ccccc3)C(c3ccccc3)=C2c2ccccc2)cc1", "growth": "-61.7% (active)"}, {"smiles": "Clc1ccc(CSC(Cn2ccnc2)c2ccc(Cl)cc2Cl)cc1", "note": "(stereo not given)", "growth": "-2.39% (active)"}, {"smiles": "Oc1ccc(Br)cc1CN1CCN(Cc2ccc(Cl)cc2)CC1", "growth": "95.9% (inactive)"}, {"smiles": "COc1ccc(/C=C\\c2cc(OC)c(OC)c(OC)c2)cc1NS(=O)(=O)c1ccc(Cl)cc1", "growth": "42.2% (inactive)"}, {"smiles": "COC(=O)[C@H](Cc1ccccc1)NNC(=O)c1csc([C@@H](C[C@H](C(C)C)N(C)C(=O)[C@@H](NC(=O)[C@H]2CCCCN2C)C2CC2)OC(C)=O)n1", "growth": "-11.2% (active)"}, {"smiles": "Cc1ccc2c(C(C[N+](=O)[O-])c3cccs3)c(-c3ccccc3)[nH]c2c1", "note": "(stereo not given)", "growth": "-5.47% (active)"}, {"smiles": "CC[C@H](C)[C@H](NC(=O)C12CC(NC)(C1)C2)C(=O)N(C)[C@H](C[C@@H](OC(C)=O)c1nc(C(=O)N[C@@H](Cc2ccccc2)C[C@H](C)C(=O)OC)cs1)C(C)C", "growth": "-8.32% (active)"}, {"smiles": "N#C[S-].[Au+].c1ccc(CN2[CH-]N(Cc3ccccc3)C(c3ccccc3)=C2c2ccccc2)cc1", "growth": "-3.8% (active)"}, {"smiles": "ClCCN(CCCl)c1ccc(-n2cnc3c(Cl)ncnc32)cc1", "growth": "-43.5% (active)"}, {"smiles": "c1ccc2c(c1)O[As](O[As]1Oc3ccccc3O1)O2", "growth": "10.7% (inactive)"}, {"smiles": "CCC(C)[C@H]1O[C@]2(C=C[C@@H]1C)C[C@@H]1C[C@@H](C/C=C(\\C)[C@@H](OC3C[C@H](OC)C(O[C@H]4C[C@H](OC)[C@@H](O)[C@H](C)O4)[C@H](C)O3)[C@@H](C)/C=C/C=C3\\CO[C@@H]4[C@H](O)C(C)=C[C@@H](C(=O)O1)[C@]34O)O2", "note": "(stereo not given in full)", "growth": "-12.7% (active)"}, {"smiles": "Cc1cc(NC(=O)NCc2ccc(N3C(N)=NC(N)=NC3(C)C)cc2)ccc1S(=O)(=O)F", "growth": "63.3% (inactive)"}]}]}
